# ± gives the standard deviation of the averaged measurements. Over roughly 25,000 sequences, “ln(normalized median fluorescence intensity)” has its median near 10; the highest 2% begin near 12. Many of the other results were omitted from the sample, so the highest values are more common in it than they were.
# System: PfAP2-G AP2 domain (GST-tagged)
# Assay: gcPBM binding intensity (ln(normalized median fluorescence intensity)); higher = stronger DNA binding
# Method in brief: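 Binding of GST-tagged P. falciparum DNA-binding domains, expressed in E. coli and used at about 25 μg on average, was carried out for 1 h in 1× PBS containing 1% milk, 0.2 mg/ml BSA, 0.5% salmon testes DNA and 0.03% Triton X-100. The target was an Agilent 4 × 180k array of primer-extended double-stranded 36-bp intergenic genomic probes plus negative controls, read with Alexa488 anti-GST antibody at 488 nm. Binding intensity is the highest Masliner-normalised natural-log median intensity across replicate spots of either probe orientation.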
row,Sequence,gcPBM binding intensity (ln)
1,AAAAAAATAACAAAGTGTACTTTTATATTTTACATA [XGTACX_site8954],11.3 ± 0.93
2,AATGAATAAATAAACACACACACATATATAAATATG [CACACA_site6160],10.05 ± 0.014
3,GAAAACAAAATGGTAACACACAAATGTAAATAGTAT [CACACA_site2113],10.14 ± 0.064
4,ATATGTATTAAGTGTACACATATAATGGGTTTGTTA [CACACA_site5682],11.7 ± 0.95
5,TTTTTTGCTAAGTGTACACAAATGTTTATTAATTTA [CACACA_site5859],11.7 ± 1
6,ATATTGTAAGTAAACACACACACATATATATGTATA [CACACA_site8124],9.955 ± 0.035
7,AATGTGCACACGCGTACACACAAAAAAAGAAAAAAA [CACACA_site7031],11.7 ± 1.1
8,ATTCTAAATTAAAATACACACATATATACATAATAT [CACACA_site2792],9.985 ± 0.021
9,TATATACACATATATAAACACACAAAAAAAAAAAAA [CACACA_site8626],9.89 ± 0.48
10,AAGGTGGGAAAAAATAGTACACAACAAAAATGTATG [XGTACX_site8741],11.7 ± 1
11,CTTATTTCCTTTTGTAGTACCTTATAATATATATAA [XGTACX_site8873],11.3 ± 0.69
12,AATTAAAATAGTAATACACACTTCATAGGAAATGAT [CACACA_site5045],9.83 ± 0.014
13,ATATATATCGGACACACACACATGTTTTAAAACTAT [CACACA_site4218],10.9 ± 0.64
14,ACAGACGTTCAAAGGTGTACGCAAAATGAATAATAT [XGTACX_site7565],11.6 ± 1
15,AATGTGAAAACGTGTACACATTTTATTTAATTTATC [CACACA_site5966],11.6 ± 0.98
16,TATGAGAACAAACATTGTACAATAAAAAGTAGATAT [XGTACX_site920],11.2 ± 0.35
17,ATATTAATTCTACATTGTACACATGAAAAAATATAA [XGTACX_site8759],11.4 ± 0.96
18,TTACATACATACAAGTGTACGCATATATTAATATTA [XGTACX_site4006],11.8 ± 1
19,TCTTAAAATCGGAAATGAAATAAAGTTTACAATATG [TGCATGCA_negctrl_site553],9.87 ± 0.071
20,TATACGCATATTTTTACACACATATTTTTTCATATA [CACACA_site2546],10.02 ± 0.049
21,ACATCATTTTTATGTACACACACATATACGTTGAAT [CACACA_site5095],11.6 ± 0.98
22,TATATGCACTTAATATGTACACAAAAAAAAAAAAAA [XGTACX_site6199],11.5 ± 1.2
23,AAACGATTACTGTGTACACACATAGTTATAAACATA [CACACA_site5195],11.5 ± 0.72

row,Sequence,gcPBM binding intensity (ln)
1,CATATTGGTATGCTCATGCACTTTTATTTTGTTATT [GTGCAC_site9553],10.2 ± 0.13
2,TTTTATACATAAATGTGTACGTATATATAATGAATT [XGTACX_site2762],11.7 ± 1
3,TAAACACATTATATATGTACATAATAAAAAAAAAAA [XGTACX_site7907],11.2 ± 0.83
4,TACATATTTTTTATATGTACATATTTTTTATGTGTA [XGTACX_site442],11.4 ± 0.77
5,AAAAAACACCCATACACACACACACCGATATATATA [CACACA_site5808],10.1 ± 0.18
6,AAAAAAAAAAAAAAAAGTACATATATATATAATTAT [XGTACX_site7836],11.7 ± 0.89
7,CTATTTTGGATGTGTACACATATATATATTTATATT [CACACA_site5706],11.7 ± 0.85
8,CATGCTTATATGTGCACACACAAAAGAAAAGAAAAA [CACACA_site1655],10.6 ± 0.62
9,ATGCGTTTAGCAAAAAGTACATATATATATAATATT [XGTACX_site1928],11.2 ± 0.73
10,GCTATTTATTTATATTGTACTTTTTTTTTTTTTTTT [XGTACX_site3624],11.7 ± 1.1
11,AAATTACTGTAAAAAAGTACAGAAGTTCTTATTTTT [XGTACX_site7416],11.5 ± 0.93
12,CATATTAAGATGTGTACACATTTTTATTTTTTTTTT [CACACA_site4425],11.6 ± 0.93
13,ATATGAAAGGTGTACACACGCACACCCAAAAAAATA [CACACA_site2911],11.7 ± 0.95
14,AAAAAAAAAAAAAAGAGTACACAGACGTTCAAAGGT [XGTACX_site7566],11.7 ± 0.77
15,TATACACATATATACACACACATATATAAATAAATA [CACACA_site7579],10 ± 0.23
16,TCATATTCCAAAAAAAAAAAAAAAAAAAAAAAAATA [CACACA_negctrl_site1293],9.66 ± 0.3
17,TTTATATGTATTAAGTGTACACATATAATGTGTTTT [XGTACX_site4890],11.6 ± 0.87
18,TAATATGAAAAGTGTACACACGCACAGACAAAAAAA [CACACA_site5594],11.6 ± 0.95
19,TAAAAAAAAACATATACACACAAAAACGTACACATA [CACACA_site1354],11.8 ± 1.1
20,TGTTCTAATATTTGTTGTACATTTACATTTCTCTCT [XGTACX_site2585],11.1 ± 0.56
21,TTGTTCTATTTAAGTAGTACATACACACACATATAC [XGTACX_site8484],11.5 ± 0.71
22,ATATATACTATAATAGTGCATTAAAAAAGTAAAAAT,10.2 ± 0.25
23,TTAATACCCAGACACACACACACAAAATAAAATACA [CACACA_site7968],10.2 ± 0.4

row,Sequence,gcPBM binding intensity (ln)
1,GTAAATACACATATGTGTACATATATATATATATAT [XGTACX_site3696],11.5 ± 0.86
2,AATACAGATAATACAACACACAAGTAATATAAACCT [CACACA_site5900],9.975 ± 0.021
3,AAAAAAAAAACAAATACACACGCACCCAAAAAAAAA [CACACA_site8166],10.5 ± 0.26
4,ATTTATATATAATATACACACATATAATCCACATAT [CACACA_site699],10.15 ± 0.035
5,ATTATTTATTATTTCTGTACGTATAAAAATAACATT [XGTACX_site1671],11.7 ± 1.1
6,TAAATTAAGAATTTTACACACATTAAATAAAAAAAA [CACACA_site3638],9.805 ± 0.078
7,GTTTTCTAGTGGGGGTGTACATATTTATATTTAATA [XGTACX_site8378],11.7 ± 0.86
8,AAGGAACTATAATATACACACATAAGTGTACTTATA [CACACA_site7816],11.5 ± 1
9,TAGTTAATATGAAAAAGTACACGTTTCAGTGAAAGT [XGTACX_site7402],11.7 ± 1
10,GTAAACAATTATGAACGTACATAAAATAAATGAACA [XGTACX_site7159],11.3 ± 0.85
11,TATAAATATATATTTTGTACTTAATATAAATTTATA [XGTACX_site7996],11 ± 0.62
12,AATGGAAAAATAGGCACACACACATAAATACAGATA [CACACA_site4844],10.3 ± 0.18
13,TATTTTTTTTTTTAATGTACAAACAAATTATGTTGG [XGTACX_site2873],10.8 ± 0.57
14,CAATAAAAATTAAAATGTACAAATAAATATAAATAT [XGTACX_site7265],10.8 ± 0.29
15,ATTAGAGAATCGTAACCCAAATGAACATACTTAAAT [GTGCAC_negctrl_site363],10.04 ± 0.035
16,TATATATATATCAAGTGTACTTGTGTTTGTAATATT [XGTACX_site8854],11.4 ± 1
17,TACACAAACAGACACACACACACACGCGCACAAAAA [CACACA_site7192],10.6 ± 0.38
18,AATTATATAAGCCACGCATGTGTGCATAAAAATACA [TGCATGCA_site114],10.2 ± 0.14
19,ATATGTATTAAGTGTACACATATAATGGGTTTTCTT [CACACA_site5328],11.6 ± 0.73
20,ATTTTTTTTTTTTTTTTGGGGGGGTATACTTTTAAA [CACACA_negctrl_site1020],11.9 ± 0.77
21,TCTTATTTTTTTATATATACAAAGTTTTATATATAT [GTGCAC_negctrl_site314],9.915 ± 0.049
22,TGATAACCTCACAAATGTACGTACGGGGCTAGCATT [XGTACX_site4157],11.4 ± 0.78
23,TATACAATATATTTTGGTACACAAACAAAAAAATAT [XGTACX_site2522],11.2 ± 0.82

row,Sequence,gcPBM binding intensity (ln)
1,TATTATATATATAACTGTACGTTTATAATATAAAAA [XGTACX_site3778],11.4 ± 1.1
2,CATGTGCATATTAAATGTACATATATACATATATAC [XGTACX_site857],10.9 ± 0.58
3,TTCATTCAAATCCAAGCATGCTTTATTAAAAAATTA [TGCATGCA_site567],9.84 ± 0.26
4,AAAAAAAAAAAACATACACACATACATACATATATA [CACACA_site8222],9.86 ± 0.099
5,TAAAACATATATACAAGTACACAAAGGATATATATA [XGTACX_site3710],11.4 ± 0.95
6,TGTTTGATGGTACACGTACACACCTTGCAAATATTT [CACACA_site888],11.8 ± 1.2
7,AAAGAATTTGCATATACACACAAAAAAATATATACA [CACACA_site386],10.03 ± 0.035
8,ACCTAAAATAACTACACACACATAAAAAAAAAAAAA [CACACA_site2529],10.1 ± 0.47
9,TGTGTTAATATATGAAGTACACAATACACACTAATT [XGTACX_site5469],11.4 ± 0.73
10,AACGATATATGTACTACACACATTATGTCATCCTAT [CACACA_site2464],11.5 ± 0.83
11,AATAAAATAATAGGCACACATATATATATATATTAT [CACACA_site273],10.1 ± 0.26
12,TTTTGTTACGGCAAGGAAGTTAAGCATAAATGAATG [GTGCAC_negctrl_site173],10.1 ± 0.16
13,CATCCACAAATATGTACACACATATATAAATATGTA [CACACA_site7407],11.4 ± 0.93
14,TATGTATATTTTTTTGTGCACATATATATATATATA,10.4 ± 0.35
15,AAGGGGAAAAAAAAAAGTACACAAACATAGGATAAT [XGTACX_site377],11.7 ± 1
16,TAATTTTCATAATTTTGTACTTAACGTTTTACCTTG [XGTACX_site8048],10.9 ± 0.5
17,TTTTTTTAAAATATGAGTACATAATATTGTAAAAAT [XGTACX_site6536],11.4 ± 0.9
18,TTTTTTTTGCGTACAGTGCAAATTTATTTACTATTC,11.7 ± 1.1
19,ACTATTATTAAAAATTGTACTTTCTATAAATTTTTT [XGTACX_site7825],11.1 ± 0.62
20,TATATATATATATTATGTACTCATTTATTATCTTTT [XGTACX_site8051],11.4 ± 1.1

# — the supplement of paper PMC11417369
